Laboratory results reported in PubChem BioAssay (NCATS).
Inconclusive results are not listed. The source made the active and inactive calls. Unless noted, calls come from the whole dose curve; as a rule, active = well fitted curve in either direction with a large enough effect (not every such curve was filed as active); inconclusive = small, poorly fitted or top-dose-only effect, or another doubt; inactive = flat fitted curve, though single readings scatter.

How the values were obtained:
[1] = target: Lysosomal acid glucosylceramidase (Homo sapiens) (UniProt P04062); experiment: Glucocerebrosidase-p2 (AID 348; in the data active = potency below about 10 µM; note: potency is the fitted concentration of half-maximal effect); conditions: purified GBA, blue fluorogenic substrate, 40 min
Chain of Lysosomal acid glucosylceramidase (Homo sapiens) (P04062 whole entry, looked up): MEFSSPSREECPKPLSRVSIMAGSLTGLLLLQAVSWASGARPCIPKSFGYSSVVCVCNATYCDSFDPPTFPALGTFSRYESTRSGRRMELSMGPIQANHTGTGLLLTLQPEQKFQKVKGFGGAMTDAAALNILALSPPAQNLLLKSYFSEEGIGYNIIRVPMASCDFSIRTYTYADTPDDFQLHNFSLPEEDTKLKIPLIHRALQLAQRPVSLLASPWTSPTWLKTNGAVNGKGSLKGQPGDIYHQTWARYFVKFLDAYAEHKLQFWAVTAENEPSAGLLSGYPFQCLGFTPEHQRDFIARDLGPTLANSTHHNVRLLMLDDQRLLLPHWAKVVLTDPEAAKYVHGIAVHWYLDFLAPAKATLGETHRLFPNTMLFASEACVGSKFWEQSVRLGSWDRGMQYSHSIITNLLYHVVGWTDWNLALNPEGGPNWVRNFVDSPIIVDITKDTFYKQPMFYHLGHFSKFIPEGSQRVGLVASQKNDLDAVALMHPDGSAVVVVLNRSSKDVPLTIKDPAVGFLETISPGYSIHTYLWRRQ
How it was run: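 Compounds titrated from 0.6 nM upwards against 0.2 nM enzyme in pH 5.9 citric acid/KH2PO4, taurocholate, tween-20; blue fluorogenic substrate 80 uM, 40 min room temperature, stopped and read Ex 365/Em 440 for AC50.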

[2] = AP1 Signaling Pathway (AID 357); conditions: ME-180 AP-1-bla reporter, EGF-induced, beta-lactamase ratio, 5 h; at 7.69 µM (top of the series) unless noted; note: % is set by controls: 0 for no effect and ±100 for the full control effect
How it was run: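 In this screen, ME-180 cells in Opti-MEM with 0.5% dialyzed FBS received EC50 EGF and compound titrations for 5 h. AP-1 reporter beta-lactamase was detected via CCF4 ratio, giving AC50 for positive and negative modulators.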

[3] = NFAT Signaling Pathway (AID 444); conditions: Jurkat NFAT-bla M1, carbachol, beta-lactamase ratio, 5 h; at 7.69 µM (top of the series) unless noted;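 note: carbachol stimulus at about its EC50 of 1 µM final; % is set by controls: 0 for no effect and ±100 for the full control effect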
How it was run: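 Jurkat cells with NFAT-driven β-lactamase reporter and co-expressed M1 receptor, stimulated with carbachol (final 1 uM, ~EC50), compound titration, 5 h at 37 °C. CCF4 loaded 1 h at RT; 460/530 nm ratio gave %activity and AC50.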

[4] = Stat Signaling Pathway (AID 446); conditions: ME-180 SIE beta-lactamase reporter, IL-6 stimulated, 5 h; at 7.69 µM (top of the series) unless noted;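 note: ME-180 cervical cancer cells given 40 pM IL-6 alongside compound; SIE-controlled beta-lactamase reporter measured as 460/530 nm FRET emission ratio; % is set by controls: 0 for no effect and ±100 for the full control effect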
How it was run: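 ME-180 cells carrying a SIE-driven beta-lactamase reporter are stimulated with 40 pM IL-6 for 5 h at 37C in the presence of compound. The 460/530 nm FRET substrate ratio is read after 2.5 h at RT. Data are normalised to 300 pM IL-6 and to 125 nM JAK inhibitor controls.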

[5] = target: Glucocorticoid receptor (Homo sapiens) (UniProt P04150); experiment: GR-GFP Redistribution (AID 450;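 active = compounds whose dose series gives a full or clear partial fitted curve of increased nuclear translocation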; note: potency is the fitted concentration of half-maximal effect); conditions: U2OS GR-GFP nuclear translocation, laser cytometry, 2 h
Chain of Glucocorticoid receptor (Homo sapiens) (P04150 whole entry, looked up, the tested form may be a part): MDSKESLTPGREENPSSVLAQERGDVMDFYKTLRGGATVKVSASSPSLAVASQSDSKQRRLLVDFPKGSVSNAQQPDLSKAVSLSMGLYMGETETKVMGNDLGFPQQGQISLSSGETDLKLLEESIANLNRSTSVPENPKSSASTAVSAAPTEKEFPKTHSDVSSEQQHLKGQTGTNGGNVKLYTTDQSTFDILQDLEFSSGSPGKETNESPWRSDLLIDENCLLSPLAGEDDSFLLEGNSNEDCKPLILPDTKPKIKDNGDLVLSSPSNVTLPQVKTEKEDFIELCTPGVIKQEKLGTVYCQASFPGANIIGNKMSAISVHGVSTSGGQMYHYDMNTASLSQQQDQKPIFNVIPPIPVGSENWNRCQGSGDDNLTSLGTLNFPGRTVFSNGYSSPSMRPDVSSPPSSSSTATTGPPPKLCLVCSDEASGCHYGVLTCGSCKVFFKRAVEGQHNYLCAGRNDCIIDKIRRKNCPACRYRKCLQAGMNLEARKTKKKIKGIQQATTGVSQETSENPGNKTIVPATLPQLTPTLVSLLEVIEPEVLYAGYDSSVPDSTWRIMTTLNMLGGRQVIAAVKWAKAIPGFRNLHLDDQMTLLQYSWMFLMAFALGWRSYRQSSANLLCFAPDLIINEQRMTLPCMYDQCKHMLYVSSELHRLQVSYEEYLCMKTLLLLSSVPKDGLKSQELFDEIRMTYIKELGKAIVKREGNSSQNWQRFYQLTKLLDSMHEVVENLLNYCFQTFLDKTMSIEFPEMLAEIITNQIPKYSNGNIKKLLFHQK

[6] = target: Glucocorticoid receptor (Homo sapiens) (UniProt P04150); experiment: GR-EFC Redistribution (AID 451; calls by dose curve; note: potency is the fitted concentration of half-maximal effect); conditions: CHO-K1 GR-EFC translocation, beta-gal luminescence, 2 h
How it was run: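 CHO-K1 cells expressing nuclear EA and GR-ED fragments of b-gal; compounds titrated up to 46 uM final, 2 h at 37 C. GR nuclear translocation read as complemented b-gal luminescence after 1 h RT detection.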

[7] = target: Mitogen-activated protein kinase 10 (Mus musculus) (UniProt Q61831); experiment: JNK3 AlphaScreen Assay (AID 530); conditions: JNK3 lysate, c-Jun phosphorylation; series mostly up to 57.1 µM;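 note: kinase came from lysate of stimulated human HepG2 cells; signal reports phosphorylation of biotinylated GST-cJun 1-79 at Ser73 with 10 µM ATP; % is set by controls: 0 for no effect and ±100 for the full control effect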
How it was run: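 qHTS format: compounds tested as titrations against IL-1beta/TNF-alpha-activated HepG2 lysate JNK3 with biotin-GST-cJun substrate and 10 uM ATP at room temperature. Loss of anti-phospho-cJun AlphaScreen signal indicates inhibition.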

[8] = target: 3',5'-cyclic-AMP phosphodiesterase 4B (Homo sapiens) (UniProt Q07343); experiment: qHTS Assay for Inhibitors of PDE-IV (AID 607; active = well fitted activation curve with a large enough effect in the main read-out, with a control signal flat, not every such curve was filed as active; note: potency is the fitted concentration of half-maximal effect); conditions: HEK293 ACTOne CNG channel cells, membrane potential fluorescence; series mostly up to 22.9 µM
Chain of 3',5'-cyclic-AMP phosphodiesterase 4B (Homo sapiens) (Q07343 whole entry, looked up): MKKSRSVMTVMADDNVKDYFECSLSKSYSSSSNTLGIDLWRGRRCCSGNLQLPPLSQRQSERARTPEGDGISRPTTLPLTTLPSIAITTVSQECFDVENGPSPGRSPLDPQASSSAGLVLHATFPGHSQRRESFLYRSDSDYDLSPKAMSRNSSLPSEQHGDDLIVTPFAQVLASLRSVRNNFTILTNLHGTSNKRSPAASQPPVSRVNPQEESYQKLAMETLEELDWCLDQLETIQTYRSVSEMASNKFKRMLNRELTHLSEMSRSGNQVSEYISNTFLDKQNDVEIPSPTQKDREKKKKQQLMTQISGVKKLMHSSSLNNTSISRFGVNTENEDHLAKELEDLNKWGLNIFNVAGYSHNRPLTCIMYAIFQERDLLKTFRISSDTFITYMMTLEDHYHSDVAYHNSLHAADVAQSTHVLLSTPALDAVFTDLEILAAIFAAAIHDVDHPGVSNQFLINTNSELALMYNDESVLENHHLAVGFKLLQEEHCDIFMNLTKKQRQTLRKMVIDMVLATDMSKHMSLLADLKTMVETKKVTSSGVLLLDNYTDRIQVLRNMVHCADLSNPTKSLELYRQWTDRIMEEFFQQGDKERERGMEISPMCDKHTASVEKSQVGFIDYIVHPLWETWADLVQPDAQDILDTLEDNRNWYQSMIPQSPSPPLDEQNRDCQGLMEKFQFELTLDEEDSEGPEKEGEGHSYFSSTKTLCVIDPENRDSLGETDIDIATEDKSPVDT
How it was run: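 HEK293 ACTOne cells with CNG channel (1000/well), endogenous PDE4; membrane potential dye, compounds up to 22.9 uM final. Fluorescence Ex 535/Em 590; RO 20-1724 (100 uM final) as reference.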

[9] = qHTS Assay for Identification of Small Molecule Agonists for Hypoxia Response Element Signaling Pathway (AID 914; active = well fitted activation curve with a large enough effect in the signal ratio, with a control signal flat, not every such curve was filed as active; the % refers to the signal ratio; note: potency is the fitted concentration of half-maximal effect); conditions: ME-180 (cervical carcinoma) HRE-bla reporter, beta-lactamase ratio, CoCl2, 17 h; activation: stronger effect = higher value
How it was run: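 HRE-bla ME-180 assay for agonist-like enhancement of an EC50 CoCl2 stimulus: 17 h at 37 degrees Celsius, CCF4 for 2.5 h, ratiometric 460/530 nm signal converted to %Activity and fitted to AC50.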

[10] = qHTS Assay for Lipid Storage Modulators (AID 1519; calls by dose curve); conditions: Drosophila S3 cells, BODIPY lipid droplet/cell ratio, laser cytometry, cells loaded with oleic acid; for activity change, negative = inhibition: at 57.5 µM (top of the series)
How it was run: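 Cells seeded at 5,000 per well were treated with compounds over a concentration series and loaded with oleic acid (400 uM, as added). Lipid droplet fluorescence (488 nm excitation, 500-530 nm channel) was read by laser-scanning cytometry and normalized to 20 uM Triacsin C.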

[11] = Primary qHTS for small molecule stabilizers of the endoplasmic reticulum resident proteome: Secreted ER Calcium Modulated Protein (SERCaMP) assay (AID 1508630; active = well fitted curve in the direction sought with a large enough effect; an effect the other way counts as inactive or inconclusive; note: % is set by controls: 0 for no effect and ±100 for the full control effect); conditions: SH-SY5Y GLuc-SERCaMP (Gaussia luciferase released on ER calcium loss) secretion, thapsigargin, luminescence; series mostly up to 38.4 µM
How it was run: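 GLuc-SERCaMP-expressing SH-SY5Y cells, pretreated 16 h with compound, are challenged with thapsigargin to empty ER calcium stores; after 4 h, coelenterazine is added directly to the medium and luminescence is imaged.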

[12] = target: Cytochrome P450 1A2 (Homo sapiens) (UniProt P05177); experiment: p450-cyp1a2 (AID 410; calls by dose curve; note: potency is the fitted concentration of half-maximal effect); conditions: recombinant CYP1A2, luciferin-ME demethylation, luminescence; series mostly up to 57 µM
Chain of Cytochrome P450 1A2 (Homo sapiens) (P05177 whole entry, looked up): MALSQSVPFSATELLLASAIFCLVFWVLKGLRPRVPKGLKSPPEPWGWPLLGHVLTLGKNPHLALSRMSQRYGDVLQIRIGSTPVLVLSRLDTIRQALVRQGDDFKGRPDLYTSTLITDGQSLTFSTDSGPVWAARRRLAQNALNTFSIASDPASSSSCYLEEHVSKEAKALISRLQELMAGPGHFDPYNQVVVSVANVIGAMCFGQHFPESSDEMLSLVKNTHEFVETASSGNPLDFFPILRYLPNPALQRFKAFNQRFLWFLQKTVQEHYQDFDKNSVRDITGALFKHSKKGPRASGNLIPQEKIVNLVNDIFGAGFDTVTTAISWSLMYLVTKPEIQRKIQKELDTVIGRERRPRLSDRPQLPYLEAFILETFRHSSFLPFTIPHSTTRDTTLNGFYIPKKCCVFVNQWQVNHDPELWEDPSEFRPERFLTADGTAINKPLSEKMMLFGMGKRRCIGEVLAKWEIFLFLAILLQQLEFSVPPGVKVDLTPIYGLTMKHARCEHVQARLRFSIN
How it was run: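 Human CYP1A2 (20nM) demethylated Luciferin-ME at its Km (100uM) in 100mM KPO4. After 10 min compound preincubation, NADPH regeneration ran the reaction 60 min at room temperature. Luciferin was read by luminescence, normalized to 57 uM furafylline.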

[13] = target: Cytochrome P450 3A4 (Homo sapiens) (UniProt P08684); experiment: qHTS Assay for Inhibitors and Substrates of Cytochrome P450 3A4 (AID 884; active = well fitted curve in the direction sought with a large enough effect; an effect the other way counts as inactive or inconclusive; note: potency is the fitted concentration of half-maximal effect; nearly all actives have a fitted effect of over 50% in size); conditions: recombinant CYP3A4, Luciferin-PPXE luminescence; series mostly up to 57.1 µM
Chain of Cytochrome P450 3A4 (Homo sapiens) (P08684 whole entry, looked up): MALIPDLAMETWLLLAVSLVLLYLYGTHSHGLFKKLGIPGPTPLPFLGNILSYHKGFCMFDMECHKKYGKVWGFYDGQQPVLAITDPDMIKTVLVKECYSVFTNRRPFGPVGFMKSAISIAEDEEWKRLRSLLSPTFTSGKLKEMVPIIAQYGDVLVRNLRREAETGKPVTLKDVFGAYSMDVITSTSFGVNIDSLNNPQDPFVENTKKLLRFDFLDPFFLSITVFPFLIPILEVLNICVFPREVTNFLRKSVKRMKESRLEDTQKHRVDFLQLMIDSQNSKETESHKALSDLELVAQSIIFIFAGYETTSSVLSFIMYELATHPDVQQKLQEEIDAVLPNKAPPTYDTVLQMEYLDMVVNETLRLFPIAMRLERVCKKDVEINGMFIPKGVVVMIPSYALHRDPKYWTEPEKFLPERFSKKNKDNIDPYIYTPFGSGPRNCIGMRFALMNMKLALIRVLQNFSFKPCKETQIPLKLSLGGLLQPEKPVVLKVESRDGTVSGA
How it was run: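 20 nM human CYP3A4 with 25 uM Luciferin-PPXE (at KM) in 200 mM KPO4, preincubated 10 min with compound; NADPH regeneration started a 60 min RT reaction. Luciferin detected by luminescence, normalized to 57 uM ketoconazole as full inhibition.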

[14] = target: Cytochrome P450 3A4 (Homo sapiens) (UniProt P08684); experiment: qHTS Assay for Activators of Cytochrome P450 3A4 (AID 885; active = well fitted curve in the direction sought with a large enough effect; an effect the other way counts as inactive or inconclusive; note: nearly all actives have a fitted effect of over 65% in size); conditions: recombinant CYP3A4, Luciferin-PPXE luminescence, 60 min; series mostly up to 57.1 µM
How it was run: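 Human CYP3A4 (20 nM) with Luciferin-PPXE at 25 uM (its KM) in 200 mM KPO4; 10 min compound preincubation, then NADPH regeneration and 60 min reaction at RT. Luciferin read by luminescence; normalized to 57 uM ketoconazole full inhibition.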

[15] = Confirmation and Secondary Assay for Modulators of Hemoglobin Beta Chain Splicing at IVS2 654 locus (AID 910; active = well fitted curve in the direction sought with a large enough effect; an effect the other way counts as inactive or inconclusive;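 note: HeLa cells stably carrying EGFP split by mutant beta-globin IVS2-654 intron; % of control where 0% means no effect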); conditions: HeLa EGFP-654 splicing reporter, GFP fluorescence, 48 h; series mostly up to 38.3 µM
How it was run: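 HeLa cells stably expressing EGFP interrupted by β-globin IVS2-654 intron, seeded overnight in Opti-MEM/2% FCS, then treated 2 days at 37 °C. Restored splicing read as total peak GFP intensity per well by laser scanning cytometry (488 nm excitation, 500–520 nm emission); 500 nM antisense PNA as control.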

[16] = Confirmation and Secondary Assay for Modulators of Hemoglobin Beta Chain Splicing at IVS2 705 locus (AID 930; active = well fitted curve in the direction sought with a large enough effect; an effect the other way counts as inactive or inconclusive;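 note: HeLa cells stably expressing the EGFP-705 splicing reporter; GFP fluorescence per well restored by corrected splicing of the IVS2-705 intron in EGFP; % of control where 0% means no effect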); conditions: HeLa EGFP-705 splicing reporter, GFP fluorescence, 48 h; series mostly up to 38.3 µM
How it was run: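 HeLa IVS2-705 EGFP reporter cells, 500/well, compound 2 d at 37C; correct splicing yields fluorescent EGFP. Control: 500 nM antisense PNA. Read-out: total peak GFP intensity.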

[17] = target: Ubiquitin carboxyl-terminal hydrolase 1 (Homo sapiens) (UniProt O94782); experiment: Inhibitors of USP1/UAF1: Pilot qHTS (AID 504865; active = well fitted curve in the direction sought with a large enough effect; an effect the other way counts as inactive or inconclusive;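 note: rhodamine fluorescence freed from ubiquitin-rhodamine substrate followed over time; top concentration of the series differs between compounds; % is set by controls: 0 for no effect and ±100 for the full control effect; nearly all actives have a fitted effect of over 35% in size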); conditions: purified USP1/UAF1, Ub-rhodamine cleavage fluorescence; series mostly up to 54.9 µM
Chain of Ubiquitin carboxyl-terminal hydrolase 1 (Homo sapiens) (O94782 whole entry, looked up): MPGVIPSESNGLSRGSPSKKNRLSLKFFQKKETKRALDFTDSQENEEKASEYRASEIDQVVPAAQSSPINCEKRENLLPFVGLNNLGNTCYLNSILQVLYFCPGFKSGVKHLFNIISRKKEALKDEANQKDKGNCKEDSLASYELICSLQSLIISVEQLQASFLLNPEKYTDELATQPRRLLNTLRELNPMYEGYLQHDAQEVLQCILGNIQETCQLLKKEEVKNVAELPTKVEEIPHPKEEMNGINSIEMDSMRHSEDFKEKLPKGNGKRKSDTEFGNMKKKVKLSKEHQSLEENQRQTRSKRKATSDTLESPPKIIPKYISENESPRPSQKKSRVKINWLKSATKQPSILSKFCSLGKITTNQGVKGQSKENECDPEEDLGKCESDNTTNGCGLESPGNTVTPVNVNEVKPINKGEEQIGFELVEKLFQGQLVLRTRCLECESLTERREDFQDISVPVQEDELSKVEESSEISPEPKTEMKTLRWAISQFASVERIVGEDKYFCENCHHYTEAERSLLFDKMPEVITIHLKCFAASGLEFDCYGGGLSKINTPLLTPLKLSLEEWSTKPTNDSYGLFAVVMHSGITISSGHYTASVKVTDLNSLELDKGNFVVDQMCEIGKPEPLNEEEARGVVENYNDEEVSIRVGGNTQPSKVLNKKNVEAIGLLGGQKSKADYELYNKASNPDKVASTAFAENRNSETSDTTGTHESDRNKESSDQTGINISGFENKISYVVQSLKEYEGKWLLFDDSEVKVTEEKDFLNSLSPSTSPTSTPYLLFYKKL
How it was run: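 Kinetic fluorescence assay: 1nM USP1/UAF1, 15 min compound preincubation, then 150nM Ub-Rho; 480/540 nm.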

[18] = measured here: cell count channel max response
[19] = measured here: lipid channel max response

SMILES	Potency [1]	activity change, negative = inhibition [2]	activity change, negative = inhibition [3]	activity, negative = inhibition [4]	Potency [5]	Potency [6]	Potency [7]	Potency [8]	Potency [9]	activity change, negative = inhibition [10]	max response [10, 18]	max response [10, 19]	outcome [11]	Potency [12]	Potency [13]	Potency [14]	Potency [15]	outcome [16]	Potency [17]
COc1ccc(-c2nc3cnc(Oc4ccccc4)nc3n(Cc3cccs3)c2=O)cc1	> 11.4 µM (inactive)	0.136% (inactive)	-1.73% (inactive)	16.1% (inactive)	> 9.22 µM (inactive)	> 46 µM (inactive)	inactive	inactive	2.51 µM (active)	-0.637% (inactive)	27.6%	28.4%	inactive						
CS(=O)(=O)Nc1cccc(-c2nc(NCc3cccs3)c3ccccc3n2)c1	> 2.29 µM (inactive)	-19.7% (inactive)			> 46 µM (inactive)	> 46 µM (inactive)	inactive			6.98% (inactive)	-9.8%	-2.81%	inactive	1 µM (active)	3.16 µM (active)	inactive	inactive	inactive	inactive
CCNc1ncc2ncc(=O)n(C)c2n1	> 11.4 µM (inactive)	3.09% (inactive)	-4.43% (inactive)	-6.09% (inactive)	> 9.22 µM (inactive)	> 46 µM (inactive)	inactive	inactive		5.71% (inactive)	10.2%	17.6%	inactive						
O=C(c1ccncc1)N1CCC[C@@]2(CCN(C(c3ccccc3)c3ccccc3)C2)C1	> 11.4 µM (inactive)	-4.57% (inactive)	17.1% (inactive)	0.76% (inactive)		> 46 µM (inactive)	inactive			-4.39% (inactive)	-3.62%	-3.76%	inactive						
Cc1cccc(CNc2cc(-c3ccoc3)ncn2)c1	> 11.4 µM (inactive)	-15.6% (inactive)	12% (inactive)	-3.91% (inactive)	> 46 µM (inactive)	> 46 µM (inactive)	inactive	inactive		5.52% (inactive)	-1.87%	6.63%	inactive			inactive	inactive	inactive	
COc1ncc2nc(-c3ccccc3)c(=O)n(C[C@H]3CCCO3)c2n1	> 11.4 µM (inactive)	-19.2% (inactive)	-13.8% (inactive)	0.632% (inactive)	> 9.22 µM (inactive)	> 46 µM (inactive)	inactive	inactive		1.51% (inactive)	9.98%	14.7%	inactive			inactive			
O=C(Nc1cccc(F)c1)N1CC2(CCN(C(=O)c3cccc(F)c3)CC2)C1	> 11.4 µM (inactive)	-21.6% (inactive)	22.7% (inactive)	-4.12% (inactive)		> 46 µM (inactive)	inactive	inactive		1.48% (inactive)	1.76%	6.4%	inactive						
COc1ccc(NC(=O)N2CC3(CCNCC3)C2)cc1	> 11.4 µM (inactive)	7.88% (inactive)	6.29% (inactive)	-3.83% (inactive)		> 46 µM (inactive)	inactive	inactive		5.62% (inactive)	12.7%	23%	inactive						
COc1ccc(CNc2ncncc2-c2ccccc2Cl)c(OC)c1	> 11.4 µM (inactive)	-16.1% (inactive)	-7% (inactive)	15.1% (inactive)	> 46 µM (inactive)	> 46 µM (inactive)	inactive	inactive		5.27% (inactive)	-5%	2.12%	inactive				inactive	inactive	inactive
Cc1ccccc1-c1nc(NCCN2CCOCC2)c2ccccc2n1	> 11.4 µM (inactive)	-10.8% (inactive)	-9.08% (inactive)	-0.303% (inactive)	> 46 µM (inactive)	> 46 µM (inactive)	inactive	inactive		8.15% (inactive)	17.4%	26.1%	inactive					inactive	
Cc1noc(C)c1-c1nc(NCc2cccnc2)c2ccccc2n1	> 11.4 µM (inactive)	2.83% (inactive)	-10.7% (inactive)	-14.2% (inactive)	> 46 µM (inactive)	> 46 µM (inactive)	inactive			11.8% (inactive)	12.2%	21%	inactive				inactive		
CN(C)c1ncc2nc(-c3ccc(F)cc3)c(=O)n(C3CC3)c2n1	> 11.4 µM (inactive)	18.2% (inactive)			> 9.22 µM (inactive)	> 46 µM (inactive)	inactive	2 µM (active)	2.51 µM (active)	2.01% (inactive)	10.2%	13.7%	inactive	1.58 µM (active)					
O=C(c1csnn1)N1CCC[C@@]2(CCN(C(c3ccccc3)c3ccccc3)C2)C1	> 11.4 µM (inactive)	8.26% (inactive)	29.4% (inactive)	26.4% (inactive)		> 46 µM (inactive)	inactive	inactive		-19.7% (inactive)	-5.14%	-20.5%	inactive						
COc1ccc(NC(=O)N2CC3(CCN(C(=O)c4cc(C(F)(F)F)cc(C(F)(F)F)c4)CC3)C2)cc1	> 11.4 µM (inactive)	-15.1% (inactive)	16% (inactive)	-20.2% (inactive)		> 46 µM (inactive)	inactive	inactive		2.01% (inactive)	12.2%	18.4%	inactive						
